{"source": "the supplement of paper PMC6555819"}
{"test_system": "FXR:RXRa (NR concentration 270 nM, RXRa partner concentration 90 nM)", "test": "PBM binding z-score (relative to random genomic background probes); higher = stronger binding; sequences stand for … in GC…GCGATTGACAGCGTAGAATGAAGG", "procedure,_shortened": "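Ligand-free nuclear receptor dimers were bound for 1 h to custom Agilent 4×180K protein-binding microarrays. Detection used antibodies against each partner (one per run). Binding z-scores rest on regression-normalized fluorescence, with random background probes as the reference.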"}
{"sequence": "CGTCCAAGGTCAAGGTCGGTGAAAGAGACTCGAA", "PBM binding z-score": 7.27}
{"sequence": "TCTTGTAGATCAATAGAGGTTCAGAAAGTGCGCT", "PBM binding z-score": 0.408}
{"sequence": "CCTACTGGGCCAACGTCATTGATCAGTCAAAGCA", "PBM binding z-score": -0.18}
{"sequence": "AGAACGAGGGCACGCAGAGTTGATAGCAGAGTAG", "PBM binding z-score": 1.14}
{"sequence": "GCCTATAGGTAATACAAGGTGAAAGTCCGATTGT", "PBM binding z-score": 2.26}
{"sequence": "TAGCCTAGGTCATTGGGCGAGTATAGTACGCATC", "PBM binding z-score": 4.55}
{"sequence": "ACAGACAGGTGAGTGAAGGTAACTAAGCTGGACG", "PBM binding z-score": 0.105}
{"sequence": "TTACCAAGTTGAGCTGAGGTCGTTGATCCAACTC", "PBM binding z-score": 0.614}
{"sequence": "TGAGTGAGGTTAAAGATCAGGGAACGTGGCGTCG", "PBM binding z-score": 2.78}
{"sequence": "CCTCGGAGGACTGAAGGTCAGAGCTGTCCGCTTT", "PBM binding z-score": 0.88}
{"sequence": "CCTACTGGGCCACGGTCATTGATCAGTCAAAGCA", "PBM binding z-score": -0.282}
{"sequence": "GGAACGAGGACATTCGAGTTGATAGCATGGCGAT", "PBM binding z-score": 0.116}
{"sequence": "CTACCAAGGAGAACAAGGTCGTTGATTACTATTC", "PBM binding z-score": 0.511}
{"sequence": "TCGAGTAGGTTGGGGGCATTCAGAATGGCGTCGA", "PBM binding z-score": 1.39}
{"sequence": "CCAGATAGGTGAAAGGTAACTCAGTCTGGTACGC", "PBM binding z-score": 0.688}
{"sequence": "ACTCGGAGGACAAAGGCCAGAGCTACGCCAGTGA", "PBM binding z-score": -0.254}
{"sequence": "CAAACTAGGTCAAGTTCAAAGTCGGTTTGTGCCA", "PBM binding z-score": 5.99}
{"sequence": "GTACCAAGGTGGATAGGTCGTTGATGAGTAGGCG", "PBM binding z-score": -0.366}
{"sequence": "TCTGCTCGGTCAGTTGGTCAGCTAACGAGCTGCC", "PBM binding z-score": -0.211}
{"sequence": "CATACAGTGTCAGCTAGGCCAGAGTAGGGACGGC", "PBM binding z-score": -0.279}
{"sequence": "CGTCCAAGGACAAAGGTCAGTGAAGAGATGACGG", "PBM binding z-score": 3.18}
{"sequence": "TCTATTACTTGATTAGGGCAACCGAAACAGCGGA", "PBM binding z-score": 0.823}
